Inhibition data for ten compounds are collected here from PubChem BioAssay AID1434 (Sanford-Burnham Center for Chemical Genomics, 2008).

About 1,600 (0.73%) of roughly 220,000 compounds were called active.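 How the source made its calls: active means mean inhibition across duplicate retests at 20 µM reaching about 50% (limit read from the data); inactive means the rest, inconclusive results apart.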 The entries come from a sample that favours actives as a whole.

In the assay the target is Runt-related transcription factor 1 (Homo sapiens) + Core-binding factor subunit beta (Homo sapiens) (UniProt Q01196+Q13951). As to the kind of experiment: disruptors of Runt domain/CBFb-SMMHC interaction – biochemical, FRET, Cerulean-Runt, Venus-CBFb-SMMHC, uHTS, primary screen (AID 1434).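 Further: 0% = DMSO wells and 100% = wells with excess untagged CBFb-SMMHC; inhibitors lower the FRET ratio by blocking Runt binding to CBFb-SMMHC.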 The following applies: Cerulean-Runt/Venus-CBFb-SMMHC FRET ratio 530/480, 1 h, at 20 µM, stronger effect = higher value.
Runt-related transcription factor 1 (Homo sapiens) + Core-binding factor subunit beta (Homo sapiens), sequence (Q01196 whole entry, looked up, the tested form may be a part): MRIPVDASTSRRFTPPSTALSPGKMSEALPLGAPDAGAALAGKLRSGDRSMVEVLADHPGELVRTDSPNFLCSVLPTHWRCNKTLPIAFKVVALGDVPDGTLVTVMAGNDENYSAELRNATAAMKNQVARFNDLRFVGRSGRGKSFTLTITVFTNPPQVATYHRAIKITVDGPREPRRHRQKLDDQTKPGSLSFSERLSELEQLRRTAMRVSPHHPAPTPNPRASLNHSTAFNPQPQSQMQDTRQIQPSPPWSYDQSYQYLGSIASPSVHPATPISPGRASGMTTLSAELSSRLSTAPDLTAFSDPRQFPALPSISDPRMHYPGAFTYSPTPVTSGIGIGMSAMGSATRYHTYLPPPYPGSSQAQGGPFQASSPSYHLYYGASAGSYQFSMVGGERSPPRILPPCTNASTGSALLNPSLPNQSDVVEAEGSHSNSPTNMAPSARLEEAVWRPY
Runt-related transcription factor 1 (Homo sapiens) + Core-binding factor subunit beta (Homo sapiens), sequence (Q13951 whole entry, looked up, the tested form may be a part): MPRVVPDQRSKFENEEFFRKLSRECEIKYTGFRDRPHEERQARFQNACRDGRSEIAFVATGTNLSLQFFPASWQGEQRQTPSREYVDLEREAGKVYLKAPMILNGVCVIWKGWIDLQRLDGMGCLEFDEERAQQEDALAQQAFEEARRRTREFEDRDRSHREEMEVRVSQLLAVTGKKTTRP

For the compound `CCOC(=O)C1(CCc2ccccc2)CCN(Cc2ccco2)CC1`, the inhibition (commonly the relative decrease from the control value, in per cent) is -5.4% (inactive). Still for that read-out and setting: the value for `O=C(OCCN1CCOCC1)C1(c2ccccc2)CCCC1` was -5.6% (inactive). Turning to `CCOC(=O)c1c(N)n(Cc2ccccc2)c2nc3ccccc3nc12`, the inhibition was 97.2% (active). The inhibition (retest duplicate average) was 128%. With `CCOC(=O)c1c(N)n(CCN2CCOCC2)c2nc3ccccc3nc12`, the inhibition was 69.9% (active). Further, under “retest duplicate average”, the inhibition worked out at 73.1%. As for `CC/C(=N\NC(=O)c1ccccc1O)c1c(O)n(Cc2ccccc2)c(=O)[nH]c1=O`, the inhibition is -0.6% (inactive). Same read-out and setting: next, `CCOc1cccc(=NC2CCCCC2)c2c(C)[nH]c(C)c12`: -11% (inactive); `CC1(C)C(c2ccccc2)=NC(c2cccnc2)=[N+]1[O-]`: -6.5% (inactive); `COc1cc(Cn2c(N)c(C(=O)NCc3ccco3)c3nc4ccccc4nc32)cc(OC)c1OC`: 34.2% (inactive). The same measure, in the same setting: the value for `COc1cc(OC)cc(C2(C#N)CCN(C)CC2)c1` was -1.4% (inactive). Still for that read-out and setting: the value for `C/C=C/CC1(CC)C(=O)NC(=S)NC1=O` was -3.2% (inactive).
